# Where “and” joins values, the source holds several entries; their conditions need not be identical. Equal values may be shown once. About 2,000 (36%) of roughly 5,500 compounds were called active. About 18% were inconclusive and are not listed. The list shows a part of the results. Unmarked numbers belong to inactive results. Rule as the data show it: active = normalized growth mostly below about 0.91 (no sharp cut-off); inconclusive = no clear call, values can overlap the other calls; inactive = mostly above about 0.92.
# Test: chemical genetic growth profiling, strain panel (AID 1159580);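 also: tested at 20 µM; growth read once vehicle control cultures reached saturation at 30 °C; 1 = growth at the plate median or of vehicle wells; lower values mean less growth of the strain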
# Settings: growth OD
smiles,measurement,setting,value
NCCc1cnc[nH]1,normalized growth,"S. cerevisiae deletion strains, locus YJR066W, strain TOR1, stronger effect = lower value",0.985
same,normalized growth,"S. cerevisiae deletion strains, locus YJR075W, strain HOC1, stronger effect = lower value",1.01
same,normalized growth,"S. cerevisiae deletion strains, locus YKL009W, strain mrt4, stronger effect = lower value",1.01
same,normalized growth,"S. cerevisiae deletion strains, locus YKL068W, stronger effect = lower value",1.01
same,normalized growth,"S. cerevisiae deletion strains, locus YKL085W, strain MDH1 (second series), stronger effect = lower value",1.01
same,normalized growth,"S. cerevisiae deletion strains, locus YKL085W, strain MDH1, stronger effect = lower value",1.01
same,normalized growth,"S. cerevisiae deletion strains, locus YKL160W, strain elf1, stronger effect = lower value",1.02
same,normalized growth,"S. cerevisiae deletion strains, locus YKL190W, strain CNB1, stronger effect = lower value",0.978
same,normalized growth,"S. cerevisiae deletion strains, locus YKR001C, strain vps1, stronger effect = lower value",1.01
same,normalized growth,"S. cerevisiae deletion strains, locus YKR026C, strain gcn3, stronger effect = lower value",1.02
same,normalized growth,"S. cerevisiae deletion strains, locus YKR091W, strain srl3, stronger effect = lower value",1.02
same,normalized growth,"S. cerevisiae deletion strains, locus YLL001W, strain dnm1, stronger effect = lower value",1.02
same,normalized growth,"S. cerevisiae deletion strains, locus YLL026W, stronger effect = lower value",1.02
same,normalized growth,"S. cerevisiae deletion strains, locus YLL041C, strain sdh2, stronger effect = lower value",1.02
same,normalized growth,"S. cerevisiae deletion strains, locus YLR027C, strain aat2, stronger effect = lower value",1.01
same,normalized growth,"S. cerevisiae deletion strains, locus YLR039C, strain RIC1, stronger effect = lower value",1.05
same,normalized growth,"S. cerevisiae deletion strains, locus YLR058C, strain SHM2, stronger effect = lower value",1.01
same,normalized growth,"S. cerevisiae deletion strains, locus YLR102C, strain apc9, stronger effect = lower value",1.02
same,normalized growth,"S. cerevisiae deletion strains, locus YLR113W, strain HOG1, stronger effect = lower value",0.985
same,normalized growth,"S. cerevisiae deletion strains, locus YLR221C, strain rsa3, stronger effect = lower value",1.05
same,normalized growth,"S. cerevisiae deletion strains, locus YLR258W, strain gsy2, stronger effect = lower value",1.02
same,normalized growth,"S. cerevisiae deletion strains, locus YLR262C, strain YPT6 (second series), stronger effect = lower value",1.06
same,normalized growth,"S. cerevisiae deletion strains, locus YLR262C, strain YPT6, stronger effect = lower value",1
same,normalized growth,"S. cerevisiae deletion strains, locus YLR268W, strain sec22, stronger effect = lower value",1.02
same,normalized growth,"S. cerevisiae deletion strains, locus YLR320W, strain mms22, stronger effect = lower value",1.04
same,normalized growth,"S. cerevisiae deletion strains, locus YLR330W, strain CHS5, stronger effect = lower value",1.01
same,normalized growth,"S. cerevisiae deletion strains, locus YLR342W, strain FKS1 (second series), stronger effect = lower value",0.997
same,normalized growth,"S. cerevisiae deletion strains, locus YLR342W, strain FKS1, stronger effect = lower value",1.02
same,normalized growth,"S. cerevisiae deletion strains, locus YLR357W, strain rsc2, stronger effect = lower value",1
same,normalized growth,"S. cerevisiae deletion strains, locus YLR370C, strain arc18, stronger effect = lower value",1.01
same,normalized growth,"S. cerevisiae deletion strains, locus YLR371W, strain rom2, stronger effect = lower value",1
same,normalized growth,"S. cerevisiae deletion strains, locus YLR384C, strain iki3, stronger effect = lower value",1.02
same,normalized growth,"S. cerevisiae deletion strains, locus YLR418C, strain cdc73, stronger effect = lower value",1.04
same,normalized growth,"S. cerevisiae deletion strains, locus YML016C, strain PPZ1, stronger effect = lower value",1.01
same,normalized growth,"S. cerevisiae deletion strains, locus YML032C, strain rad52, stronger effect = lower value",1.01
same,normalized growth,"S. cerevisiae deletion strains, locus YML120C, strain ndi1, stronger effect = lower value",1.02
same,normalized growth,"S. cerevisiae deletion strains, locus YML124C, strain tub3, stronger effect = lower value",1.01
same,normalized growth,"S. cerevisiae deletion strains, locus YMR058W, strain fet3, stronger effect = lower value",1.02
same,normalized growth,"S. cerevisiae deletion strains, locus YMR078C, strain ctf18, stronger effect = lower value",1.02
same,normalized growth,"S. cerevisiae deletion strains, locus YMR125W, strain sto1, stronger effect = lower value",1.02
same,normalized growth,"S. cerevisiae deletion strains, locus YMR129W, stronger effect = lower value",1.02
same,normalized growth,"S. cerevisiae deletion strains, locus YMR205C, strain PFK2, stronger effect = lower value",1.04
same,normalized growth,"S. cerevisiae deletion strains, locus YMR223W, strain ubp8, stronger effect = lower value",1.03
same,normalized growth,"S. cerevisiae deletion strains, locus YMR231W, strain pep5, stronger effect = lower value",1.01
same,normalized growth,"S. cerevisiae deletion strains, locus YMR307W, strain GAS1, stronger effect = lower value",0.923 and 0.999
same,normalized growth,"S. cerevisiae deletion strains, locus YNL067W, strain RPL9B, stronger effect = lower value",0.995
same,normalized growth,"S. cerevisiae deletion strains, locus YNL071W, strain lat1, stronger effect = lower value",1.02
same,normalized growth,"S. cerevisiae deletion strains, locus YNL128W, strain TEP1, stronger effect = lower value",1
same,normalized growth,"S. cerevisiae deletion strains, locus YNL153C, strain GIM3, stronger effect = lower value",0.778 (active)
same,normalized growth,"S. cerevisiae deletion strains, locus YNL175C, strain NOP13, stronger effect = lower value",0.381 (active)
same,normalized growth,"S. cerevisiae deletion strains, locus YNL183C, strain NPR1, stronger effect = lower value",0.962
same,normalized growth,"S. cerevisiae deletion strains, locus YNL197C, strain WHI3, stronger effect = lower value",0.662 (active)
same,normalized growth,"S. cerevisiae deletion strains, locus YNL209W, strain ssb2, stronger effect = lower value",1.02
same,normalized growth,"S. cerevisiae deletion strains, locus YNL233W, strain BNI4, stronger effect = lower value",1.01
same,normalized growth,"S. cerevisiae deletion strains, locus YNL248C, strain rpa49, stronger effect = lower value",1.02
same,normalized growth,"S. cerevisiae deletion strains, locus YNL250W, strain rad50, stronger effect = lower value",1.05
same,normalized growth,"S. cerevisiae deletion strains, locus YNL271C, strain bni1, stronger effect = lower value",1.03
same,normalized growth,"S. cerevisiae deletion strains, locus YNL298W, strain CLA4, stronger effect = lower value",1.02
same,normalized growth,"S. cerevisiae deletion strains, locus YNL307C, strain MCK1, stronger effect = lower value",1.02
same,normalized growth,"S. cerevisiae deletion strains, locus YNL322C, strain KRE1 (second series), stronger effect = lower value",1.03
same,normalized growth,"S. cerevisiae deletion strains, locus YNR049C, strain mso1, stronger effect = lower value",1.04
same,normalized growth,"S. cerevisiae deletion strains, locus YNR052C, strain pop2, stronger effect = lower value",1.01
same,normalized growth,"S. cerevisiae deletion strains, locus YOL012C, strain htz1",1.37
same,normalized growth,"S. cerevisiae deletion strains, locus YOL147C, strain pex11, stronger effect = lower value",1.02
same,normalized growth,"S. cerevisiae deletion strains, locus YOR001W, strain rrp6, stronger effect = lower value",1.01
same,normalized growth,"S. cerevisiae deletion strains, locus YOR061W, strain CKA2, stronger effect = lower value",1.01
same,normalized growth,"S. cerevisiae deletion strains, locus YOR069W, strain VPS5, stronger effect = lower value",1
same,normalized growth,"S. cerevisiae deletion strains, locus YOR070C, strain gyp1, stronger effect = lower value",1.02
same,normalized growth,"S. cerevisiae deletion strains, locus YOR080W, strain dia2, stronger effect = lower value",1.01
same,normalized growth,"S. cerevisiae deletion strains, locus YOR083W, strain WHI5 (second series), stronger effect = lower value",0.582 (active)
same,normalized growth,"S. cerevisiae deletion strains, locus YOR083W, strain WHI5, stronger effect = lower value",1.03
same,normalized growth,"S. cerevisiae deletion strains, locus YOR106W, strain vam3, stronger effect = lower value",1
same,normalized growth,"S. cerevisiae deletion strains, locus YOR136W, strain idh2, stronger effect = lower value",1.02
same,normalized growth,"S. cerevisiae deletion strains, locus YOR144C, strain elg1, stronger effect = lower value",1.01
same,normalized growth,"S. cerevisiae deletion strains, locus YOR184W, strain ser1, stronger effect = lower value",1.02
same,normalized growth,"S. cerevisiae deletion strains, locus YOR231W, strain MKK1, stronger effect = lower value",1
same,normalized growth,"S. cerevisiae deletion strains, locus YOR265W, strain rbl2, stronger effect = lower value",1.02
same,normalized growth,"S. cerevisiae deletion strains, locus YOR270C, strain vph1, stronger effect = lower value",1.07
same,normalized growth,"S. cerevisiae deletion strains, locus YOR290C, strain snf2, stronger effect = lower value",0.969
same,normalized growth,"S. cerevisiae deletion strains, locus YOR316C, strain cot1, stronger effect = lower value",1.02
same,normalized growth,"S. cerevisiae deletion strains, locus YPL051W, strain arl3, stronger effect = lower value",1
same,normalized growth,"S. cerevisiae deletion strains, locus YPL078C, strain atp4, stronger effect = lower value",1.02
same,normalized growth,"S. cerevisiae deletion strains, locus YPL106C, strain sse1, stronger effect = lower value",1.03
same,normalized growth,"S. cerevisiae deletion strains, locus YPL240C, strain hsp82, stronger effect = lower value",1.01
same,normalized growth,"S. cerevisiae deletion strains, locus YPL241C, strain CIN2, stronger effect = lower value",1
same,normalized growth,"S. cerevisiae deletion strains, locus YPR119W, strain clb2, stronger effect = lower value",1.01
same,normalized growth,"S. cerevisiae deletion strains, locus YPR141C, strain kar3, stronger effect = lower value",1.01
same,normalized growth,"S. cerevisiae deletion strains, locus YPR163C, strain tif3, stronger effect = lower value",1.03
same,normalized growth,"S. cerevisiae deletion strains, locus YPR167C, strain met16, stronger effect = lower value",1.02
same,normalized growth,"S. cerevisiae deletion strains, strain wtn01, stronger effect = lower value",1.01
same,normalized growth,"S. cerevisiae strains, strain wild type, stronger effect = lower value",0.988
